Inconclusive results are not listed. A call without a number means that no potency is given here. A number with no mark means an inactive call. The source made the active and inactive calls. Unless noted, calls follow the shape of the dose curve; as a rule, active = well fitted curve in the direction sought with a large enough effect in the repeat runs; inconclusive = weak or mixed curves; inactive = no such curve, though single readings can be large; an effect the other way counts as inactive or inconclusive.
Tests used:
[1] = qHTS assay to identify aromatase inhibitors - cell viability counter screen (AID 743084);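 also: cells stimulated with testosterone during compound exposure; nearly all actives have a fitted effect of over 55% in size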
[2] = qHTS assay to identify small molecule that activate the aryl hydrocarbon receptor (AhR) signaling pathway - cell viability counter screen (AID 743086);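 also: HepG2 liver cells carrying the AhR DRE luciferase reporter; series mostly up to about 70 µM; nearly all actives have a fitted effect of over 45% in size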
In short: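 Cytotoxicity counter screen: CellTiter-Fluor signal (30 min, 37 C) in 4000 HepG2 cells/well carrying the DRE-luciferase reporter, following 24 h compound exposure at 37 C.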

[3] = qHTS assay to identify small molecule antagonists of the peroxisome proliferator-activated receptor gamma (PPARg) signaling pathway - cell viability counter screen (AID 743194); also: nearly all actives have a fitted effect of over 55% in size
In short: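 Viability was measured as CellTiter-Glo luminescence in GeneBLAzer PPARg UAS-bla HEK293H cells. These cells had been exposed 17 h at 37 C to compounds together with rosiglitazone at 50 nM final, with the beta-lactamase readout taken in the same wells.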

[4] = qHTS assay for small molecule agonists of the antioxidant response element (ARE) signaling pathway (AID 743202; active = well fitted activation curve with a large enough effect in the signal ratio in the repeat runs, not every such curve was filed as active; the % refers to the signal ratio; also: potency is read from the fitted curve at half-maximal effect)
In short: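 After 16 hours of compound treatment at 37 C, HepG2 cells with a stably integrated ARE-driven beta-lactamase reporter were loaded 2 hours at room temperature with LiveBLAzer B/G FRET substrate and fluorescence intensity measured.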

[5] = qHTS assay for small molecule agonists of the antioxidant response element (ARE) signaling pathway - cell viability counter screen (AID 743203; calls by dose curve; also: nearly all actives have a fitted effect of over 55% in size)
In short: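 Luminescence read-out (CellTiter-Glo, 30 min at room temperature) measured cell viability in the same wells as the ARE beta-lactamase reporter. HepG2 ARE-bla cells were treated with compounds for 16 hrs at 37C/5% CO2.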

[6] = qHTS assay to identify small molecule agonists of the peroxisome proliferator-activated receptor delta (PPARd) signaling pathway - cell viability counter screen (AID 743211); also: nearly all actives have a fitted effect of over 55% in size
In short: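 Tox21 library compounds, delivered in DMSO, were incubated 17 h with PPARd-bla HEK293H cells; cytotoxicity was taken from CellTiter-Glo luminescence read 30 min after reagent addition.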

[7] = qHTS assay to identify small molecule antagonists of the peroxisome proliferator-activated receptor delta (PPARd) signaling pathway - cell viability counter screen (AID 743213); also: nearly all actives have a fitted effect of over 50% in size
In short: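 Same-well viability: cells pre-incubated 5 h, dosed with compound plus 300 nM L165041, kept 17 h at 37 C, FRET substrate 2 h RT, then CellTiter-Glo 30 min RT and luminescence.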

[8] = qHTS assay to identify small molecule agonists of the farnesoid-X-receptor (FXR) signaling pathway - cell viability counter screen (AID 743218); also: nearly all actives have a fitted effect of over 45% in size
In short: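 Luminescence from CellTiter-Glo, read after 30 min at RT, reports viability of GeneBLAzer FXR-UAS-bla HEK 293T cells treated 16 h with compounds in the wells used for the beta-lactamase reporter.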

[9] = qHTS assay to identify small molecule antagonists of the farnesoid-X-receptor (FXR) signaling pathway - cell viability counter screen (AID 743221; active = well fitted cell-killing curve with a large enough effect in the repeat runs, not every such curve was filed as active; also: nearly all actives have a fitted effect of over 50% in size)
In short: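 Cytotoxicity is taken from ATP luminescence (CellTiter-Glo, 30 min, room temperature) in FXR-bla HEK 293T cells previously incubated 16 h at 37 C with compound and chenodeoxycholic acid at 50 uM final.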

[10] = molecular target: Vitamin D3 receptor (Homo sapiens) (UniProt P11473); assay: qHTS assay to identify small molecule agonists of the vitamin D receptor (VDR) signaling pathway (AID 743222; calls by dose curve)
In short: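 Beta-lactamase reporter readout (LiveBLAzer B/G FRET, 2 h RT) in VDR-bla cells after 16 h compound treatment at 37C, 5% CO2; cells pre-incubated 4 h before pin transfer of DMSO solutions.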

[11] = molecular target: Vitamin D3 receptor (Homo sapiens) (UniProt P11473); assay: qHTS assay to identify small molecule antagonists of the vitamin D receptor (VDR) signaling pathway (AID 743223; active = well fitted inhibition curve with a large enough effect in the signal ratio in the repeat runs, not every such curve was filed as active; the % refers to the signal ratio)
In short: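 Quantitative HTS in VDR-bla reporter cells stimulated with 1alpha,25-dihydroxyvitamin D3, 3 nM final. Compound exposure 16 h, 37C, 5% CO2. Read-out: beta-lactamase FRET substrate fluorescence, 2 h RT.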

[12] = molecular target: Peroxisome proliferator-activated receptor gamma (Homo sapiens) (UniProt P37231); assay: qHTS assay to identify small molecule agonists of the peroxisome proliferator-activated receptor gamma (PPARg) signaling pathway (AID 743094; active = well fitted activation curve with a large enough effect in the signal ratio in the repeat runs, not every such curve was filed as active; the % refers to the signal ratio)
In short: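 HEK293H PPARg-bla cells, 5 h settle at 37C/5% CO2; compound (DMSO) 17 h, 37C; B/G FRET substrate 1 h RT; fluorescence intensity read-out. qHTS format.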

[13] = qHTS assay for small molecule activators of the heat shock response signaling pathway - cell viability counter screen (AID 743209); also: nearly all actives have a fitted effect of over 50% in size
In short: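 HSE-bla HeLa; 1500 cells/well; overnight 37 C, 5% CO2; compound 5 h 37 C; LiveBLAzer B/G substrate 2.5 h RT; CellTiter-Glo 30 min RT; luminescence.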

[14] = qHTS assay for small molecule activators of the heat shock response signaling pathway (AID 743210; active = well fitted activation curve with a large enough effect in the signal ratio in the repeat runs, with a control signal flat, not every such curve was filed as active; the % refers to the signal ratio; also: series mostly up to about 63 µM)
In short: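 Compound exposure lasted 5 h at 37 C in HeLa cells carrying a heat-shock-element-driven beta-lactamase reporter. Read-out: fluorescence intensity after 2.5 h room-temperature loading with LiveBLAzer B/G FRET substrate.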

[15] = molecular target: Bile acid receptor (Homo sapiens) (UniProt Q96RI1); assay: qHTS assay to identify small molecule antagonists of the farnesoid-X-receptor (FXR) signaling pathway (AID 743217; active = well fitted inhibition curve with a large enough effect in the signal ratio in the repeat runs, not every such curve was filed as active; the % refers to the signal ratio)
In short: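 Read-out: beta-lactamase FRET fluorescence (LiveBLAzer B/G substrate, 2 h, room temperature) in GeneBLAzer FXR-UAS-bla HEK 293T cells. Compounds were co-dosed with 50 uM chenodeoxycholic acid (final) and incubated 16 h at 37 °C.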

[16] = molecular target: Bile acid receptor (Homo sapiens) (UniProt Q96RI1); assay: qHTS assay to identify small molecule agonists of the farnesoid-X-receptor (FXR) signaling pathway (AID 743220; active = well fitted activation curve with a large enough effect in the signal ratio in the repeat runs, not every such curve was filed as active; the % refers to the signal ratio)
In short: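 FXR-UAS-bla HEK 293T cells carrying a UAS-driven beta-lactamase reporter were plated for 5 h at 37C/5% CO2, then exposed to DMSO-dissolved Tox21 10K compounds for 16 h at 37C. A LiveBLAzer B/G FRET substrate was loaded for 2 h at room temperature before fluorescence reading.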

[17] = molecular target: Peroxisome proliferator-activated receptor delta (Homo sapiens) (UniProt Q03181); assay: qHTS assay to identify small molecule antagonists of the peroxisome proliferator-activated receptor delta (PPARd) signaling pathway (AID 743215; active = well fitted inhibition curve with a large enough effect in the signal ratio in the repeat runs, not every such curve was filed as active; the % refers to the signal ratio;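 also: cells stimulated with agonist L165041 at 300 nM final during compound exposure; series mostly up to about 62 µM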)
In short: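 HEK293H GeneBLAzer PPARd UAS-bla reporter cells; cpd + L165041 300 nM final, 17 h 37 C; LiveBLAzer B/G FRET substrate 2 h RT; fluorescence intensity read-out. Antagonist mode.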

[18] = molecular target: Peroxisome proliferator-activated receptor gamma (Homo sapiens) (UniProt P37231); assay: qHTS assay to identify small molecule antagonists of the peroxisome proliferator-activated receptor gamma (PPARg) signaling pathway (AID 743191; calls by dose curve; also: series mostly up to about 63 µM; nearly all actives have a fitted effect of over 30% in size)
In short: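 Beta-lactamase reporter under UAS control in HEK293H PPARg-bla cells; compound treatment 17 h at 37C. Read-out: fluorescence intensity after 1 h room-temperature incubation with LiveBLAzer B/G FRET substrate.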

[19] = molecular target: Peroxisome proliferator-activated receptor delta (Homo sapiens) (UniProt Q03181); assay: qHTS assay to identify small molecule agonists of the peroxisome proliferator-activated receptor delta (PPARd) signaling pathway (AID 743212; calls by dose curve)
In short: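 Beta-lactamase reporter readout: a ratiometric FRET signal from the LiveBLAzer substrate after 2 h at room temperature. Compound exposure at 37 °C in PPARδ-bla HEK293H cells driven by an upstream activator sequence.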

[20] = molecular target: Aryl hydrocarbon receptor (Homo sapiens) (UniProt P35869); assay: qHTS assay to identify small molecule that activate the aryl hydrocarbon receptor (AhR) signaling pathway (AID 743085);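 also: HG2L7.5c1 human HepG2 liver cells with stably integrated DRE-driven firefly reporter; series mostly up to about 70 µM; nearly all actives have a fitted effect of over 15% in size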
In short: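 A multiplexed format paired cell viability (CellTiter-Fluor fluorescence) with AhR-dependent luciferase output (ONE-Glo luminescence) in the same wells of HepG2 DRE-luc cells after 24 h compound exposure at 37C.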

Aryl hydrocarbon receptor (Homo sapiens), sequence (P35869 whole entry, looked up): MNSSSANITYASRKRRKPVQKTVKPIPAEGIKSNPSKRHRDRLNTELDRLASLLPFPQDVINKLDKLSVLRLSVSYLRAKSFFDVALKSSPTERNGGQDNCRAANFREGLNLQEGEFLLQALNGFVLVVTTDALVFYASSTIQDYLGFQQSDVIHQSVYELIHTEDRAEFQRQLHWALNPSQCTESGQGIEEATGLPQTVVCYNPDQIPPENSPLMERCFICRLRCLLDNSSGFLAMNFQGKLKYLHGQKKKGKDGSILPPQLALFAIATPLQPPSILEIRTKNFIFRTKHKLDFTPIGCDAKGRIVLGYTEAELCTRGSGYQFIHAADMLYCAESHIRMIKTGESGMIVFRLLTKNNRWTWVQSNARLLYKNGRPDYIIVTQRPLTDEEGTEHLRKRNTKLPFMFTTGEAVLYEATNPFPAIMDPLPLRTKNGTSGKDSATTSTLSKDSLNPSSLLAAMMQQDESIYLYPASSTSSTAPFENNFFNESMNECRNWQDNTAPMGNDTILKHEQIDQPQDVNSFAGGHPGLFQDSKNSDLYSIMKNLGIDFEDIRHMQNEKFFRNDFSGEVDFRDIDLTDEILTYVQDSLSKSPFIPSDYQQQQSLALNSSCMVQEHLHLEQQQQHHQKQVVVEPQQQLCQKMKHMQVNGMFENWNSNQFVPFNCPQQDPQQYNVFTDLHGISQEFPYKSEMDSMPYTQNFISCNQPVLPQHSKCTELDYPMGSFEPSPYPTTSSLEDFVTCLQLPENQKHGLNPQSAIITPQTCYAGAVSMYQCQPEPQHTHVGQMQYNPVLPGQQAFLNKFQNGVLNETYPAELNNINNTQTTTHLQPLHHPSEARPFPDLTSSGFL
Vitamin D3 receptor (Homo sapiens), sequence (P11473 whole entry, looked up): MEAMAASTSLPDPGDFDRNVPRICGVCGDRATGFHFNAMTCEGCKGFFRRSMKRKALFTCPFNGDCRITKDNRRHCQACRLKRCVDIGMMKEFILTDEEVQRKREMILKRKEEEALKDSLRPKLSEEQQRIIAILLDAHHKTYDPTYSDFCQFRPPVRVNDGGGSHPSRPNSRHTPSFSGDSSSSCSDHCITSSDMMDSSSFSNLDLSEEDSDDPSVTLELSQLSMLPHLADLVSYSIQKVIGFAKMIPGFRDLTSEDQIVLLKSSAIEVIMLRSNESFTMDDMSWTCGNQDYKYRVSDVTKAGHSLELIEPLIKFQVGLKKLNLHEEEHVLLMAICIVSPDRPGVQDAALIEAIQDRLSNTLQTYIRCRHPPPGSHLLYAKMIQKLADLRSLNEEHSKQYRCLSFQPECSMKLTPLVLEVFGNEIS
Bile acid receptor (Homo sapiens), sequence (Q96RI1 whole entry, looked up): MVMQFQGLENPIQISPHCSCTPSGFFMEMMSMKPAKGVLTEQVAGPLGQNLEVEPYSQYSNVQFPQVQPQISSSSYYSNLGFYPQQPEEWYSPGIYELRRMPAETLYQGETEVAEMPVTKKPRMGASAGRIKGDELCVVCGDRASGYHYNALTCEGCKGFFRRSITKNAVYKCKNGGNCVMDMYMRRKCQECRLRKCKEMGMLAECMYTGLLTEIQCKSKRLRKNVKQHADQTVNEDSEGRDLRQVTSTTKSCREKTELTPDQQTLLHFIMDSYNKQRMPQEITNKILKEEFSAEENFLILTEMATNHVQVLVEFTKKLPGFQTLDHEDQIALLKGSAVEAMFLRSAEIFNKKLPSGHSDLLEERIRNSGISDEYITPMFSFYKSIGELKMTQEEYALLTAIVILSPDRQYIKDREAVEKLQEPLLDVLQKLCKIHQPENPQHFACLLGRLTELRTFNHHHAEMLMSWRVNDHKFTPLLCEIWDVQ
Peroxisome proliferator-activated receptor delta (Homo sapiens), sequence (Q03181 whole entry, looked up): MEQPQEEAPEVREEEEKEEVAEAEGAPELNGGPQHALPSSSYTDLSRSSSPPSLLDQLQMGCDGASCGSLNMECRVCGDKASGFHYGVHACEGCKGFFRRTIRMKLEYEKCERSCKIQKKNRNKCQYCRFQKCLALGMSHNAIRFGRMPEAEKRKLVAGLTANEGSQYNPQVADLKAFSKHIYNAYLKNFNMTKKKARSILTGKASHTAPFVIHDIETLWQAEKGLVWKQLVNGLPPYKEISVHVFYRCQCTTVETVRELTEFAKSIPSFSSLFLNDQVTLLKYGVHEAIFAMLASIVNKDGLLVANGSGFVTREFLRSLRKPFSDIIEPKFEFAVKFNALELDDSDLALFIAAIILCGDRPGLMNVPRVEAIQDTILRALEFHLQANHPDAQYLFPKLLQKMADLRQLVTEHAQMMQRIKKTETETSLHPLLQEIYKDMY
Peroxisome proliferator-activated receptor gamma (Homo sapiens), sequence (P37231 whole entry, looked up): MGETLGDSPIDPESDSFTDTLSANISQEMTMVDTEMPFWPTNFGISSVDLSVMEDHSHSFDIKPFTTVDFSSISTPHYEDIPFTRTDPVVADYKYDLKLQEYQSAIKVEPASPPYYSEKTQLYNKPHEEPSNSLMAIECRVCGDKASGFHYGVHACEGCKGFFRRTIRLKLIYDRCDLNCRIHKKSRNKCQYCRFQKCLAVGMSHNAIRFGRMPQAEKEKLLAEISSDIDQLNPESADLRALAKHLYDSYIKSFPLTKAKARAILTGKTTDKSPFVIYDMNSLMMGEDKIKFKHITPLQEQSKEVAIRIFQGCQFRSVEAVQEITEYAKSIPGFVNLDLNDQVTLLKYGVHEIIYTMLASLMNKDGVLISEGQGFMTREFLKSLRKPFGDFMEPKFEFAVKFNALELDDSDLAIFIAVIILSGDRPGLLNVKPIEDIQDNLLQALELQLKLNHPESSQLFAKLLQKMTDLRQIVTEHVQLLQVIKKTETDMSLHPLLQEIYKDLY

Row | SMILES | outcome [1] | outcome [2] | outcome [3] | Potency [4] | outcome [5] | outcome [6] | outcome [7] | outcome [8] | outcome [9] | outcome [10] | outcome [11] | outcome [12] | Potency [13] | outcome [14] | outcome [15] | outcome [16] | outcome [17] | outcome [18] | outcome [19] | Potency [20]
1 | CC(=O)OCC(=O)[C@@]1(O)CC[C@H]2[C@@H]3CCC4=CC(=O)C=C[C@]4(C)[C@H]3[C@@H](O)C[C@@]21C | inactive | inactive | inactive | inactive | inactive | inactive | inactive | inactive | inactive | inactive | inactive |  |  |  |  |  |  |  |  | 
2 | O=C(O)Cc1ccccc1Oc1ccc(Cl)cc1Cl | inactive |  | inactive |  | inactive |  | inactive | inactive |  |  |  | inactive | inactive | inactive | inactive | inactive |  |  |  | 
3 | CN(C)CCC[C@@]1(c2ccc(F)cc2)OCc2cc(C#N)ccc21 | inactive | inactive | inactive |  | inactive |  | inactive | inactive | inactive | inactive |  | inactive | inactive | inactive |  |  | inactive |  |  | 
4 | C[n+]1ccccc1/C=N/O | inactive |  | inactive | inactive | inactive |  |  | inactive | inactive | inactive | inactive | inactive | inactive | inactive |  |  | inactive | inactive | inactive | 
5 | NNC(=O)OCc1ccccc1 | inactive |  | inactive |  | inactive | inactive | inactive | inactive | inactive | inactive | inactive | inactive | inactive | inactive |  |  | inactive |  | inactive | 
6 | O=C(CCBr)N1CCN(C(=O)CCBr)CC1 | inactive |  | inactive |  | inactive | inactive | inactive | inactive | inactive | inactive | inactive |  | inactive | inactive | inactive |  | inactive | inactive | inactive | inactive
7 | N=C(N)N | inactive |  | inactive |  | inactive | inactive | inactive | inactive | inactive |  |  |  | inactive | inactive |  |  | inactive |  | inactive | inactive
8 | O=C1Nc2ccccc2C1=O | inactive | inactive |  | 27.1 µM (active) | inactive | inactive | inactive | inactive | inactive | inactive | inactive |  | inactive | inactive |  |  | inactive |  | inactive | 
9 | NC(=O)CC[C@@H](N)C(=O)O | inactive |  | inactive |  |  | inactive | inactive | inactive | inactive |  | inactive | inactive | inactive | inactive |  |  | inactive | inactive | inactive | inactive
10 | CCCCCCCOC(C)=O | inactive | inactive | inactive | inactive | inactive |  | inactive |  | inactive | inactive |  |  | inactive | inactive |  |  | inactive | inactive |  | 
